Residue numbers refer to the chain shown, from its start.

Holding throughout (assay): HT-SELEX; high values mean tight binding
Common to all, as to settings: protein: recombinant; vector His6-GST; dsDNA, one strand shown

One assay has as its target T1, SALL4 ZFC4 WT (HT-SELEX) (Mus musculus, UniProt Q8BX22 870-940).
T1 sequence: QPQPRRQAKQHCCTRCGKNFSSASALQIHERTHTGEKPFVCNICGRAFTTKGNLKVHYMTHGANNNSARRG
A digest of the protocol: (§1)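 Residues 870–940 of mouse SALL4, forming zinc finger cluster 4, were expressed recombinantly, purified, and 1 µg was incubated with library DNA (1.5 µg first cycle, 200 ng later) in 100 µl of 10 mM Tris–HCl pH 7.5, 50 mM NaCl, poly(dI-dC) and DTT for 10 min at room temperature. Washed Ni2+ bead-captured complexes were PCR-amplified and reselected for up to 6 cycles in triplicate, and the products were sequenced on MiSeq and scanned for 6-mers. Binding signal is the fold change in each canonical k-mer's read fraction compared with the initial random library.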

In assay [1] the target is T2, SALL4 ZFC4 R900W (HT-SELEX) (Mus musculus, UniProt Q8BX22 870-940, R900W).
T2 sequence: T1 sequence with R31W
In short, it runs like this: as §1

The target in assay [2] is T3, SALL4 ZFC4 G921D (HT-SELEX) (Mus musculus, UniProt Q8BX22 870-940, G921D).
T3 sequence: T1 sequence with G52D
In short, it runs like this:
as §1

TCCACA: the binding signal with SALL4 ZFC4 WT (HT-SELEX) amounted to 0.698 ± 0.0439 fold-change vs cycle 0; in assay [1] it was 0.806 ± 0.0256 fold-change vs cycle 0; in assay [2], 0.842 ± 0.0543 fold-change vs cycle 0.

Regarding AGAAAC, the binding signal in the assay with SALL4 ZFC4 WT (HT-SELEX) is 1.21 ± 0.0656 fold-change vs cycle 0; in assay [1], 1.36 ± 0.0395 fold-change vs cycle 0; in assay [2], 1.31 ± 0.0847 fold-change vs cycle 0.

Take CACCAA: the binding signal was 0.692 ± 0.0333 fold-change vs cycle 0 in the assay with SALL4 ZFC4 WT (HT-SELEX), 0.776 ± 0.0234 fold-change vs cycle 0 in assay [1] and 0.859 ± 0.0335 fold-change vs cycle 0 in assay [2].

Regarding CCGAGA, the results for the binding signal (in the assay with SALL4 ZFC4 WT (HT-SELEX); in assay [1]; in assay [2]) were 0.385 ± 0.0394 fold-change vs cycle 0, 0.459 ± 0.0241 fold-change vs cycle 0 and 0.548 ± 0.059 fold-change vs cycle 0, respectively.

In the case of CTCCTA, the binding signal with SALL4 ZFC4 WT (HT-SELEX) worked out at 0.926 ± 0.0641 fold-change vs cycle 0; in assay [1], 1.07 ± 0.0219 fold-change vs cycle 0; in assay [2], 1.05 ± 0.0362 fold-change vs cycle 0.

As for ACCGAG, the figures for the binding signal (with SALL4 ZFC4 WT (HT-SELEX); in assay [1]; in assay [2]) were 0.423 ± 0.0215 fold-change vs cycle 0, 0.496 ± 0.0188 fold-change vs cycle 0 and 0.586 ± 0.0556 fold-change vs cycle 0, respectively.

On to ACTTCG, for which the results for the binding signal (with SALL4 ZFC4 WT (HT-SELEX); in assay [1]; in assay [2]) were 0.679 ± 0.0273 fold-change vs cycle 0, 0.7885 ± 0.004 fold-change vs cycle 0 and 0.854 ± 0.0495 fold-change vs cycle 0, respectively.

Turning to ATTGTC, the binding signal with SALL4 ZFC4 WT (HT-SELEX) amounted to 1.14 ± 0.0493 fold-change vs cycle 0; in assay [1], 1.21 ± 0.0499 fold-change vs cycle 0; in assay [2] it was 1.24 ± 0.0435 fold-change vs cycle 0.

With GATTTA, the results for the binding signal (with SALL4 ZFC4 WT (HT-SELEX); in assay [1]; in assay [2]) were 1.94 ± 0.0986 fold-change vs cycle 0, 1.84 ± 0.0979 fold-change vs cycle 0 and 1.71 ± 0.128 fold-change vs cycle 0, respectively.

On to TCCCGA, for which the values for the binding signal (in the assay with SALL4 ZFC4 WT (HT-SELEX); in assay [1]; in assay [2]) were 0.394 ± 0.0144 fold-change vs cycle 0, 0.445 ± 0.019 fold-change vs cycle 0 and 0.562 ± 0.0681 fold-change vs cycle 0, respectively.

AGTAGG: the binding signal in the assay with SALL4 ZFC4 WT (HT-SELEX) came to 0.864 ± 0.0537 fold-change vs cycle 0; in assay [1], 0.972 ± 0.0557 fold-change vs cycle 0; in assay [2], 0.989 ± 0.0263 fold-change vs cycle 0.

Regarding TACGCA, the results for the binding signal (with SALL4 ZFC4 WT (HT-SELEX); in assay [1]; in assay [2]) were 0.51 ± 0.0296 fold-change vs cycle 0, 0.54 ± 0.0242 fold-change vs cycle 0 and 0.668 ± 0.0555 fold-change vs cycle 0, respectively.

With AGGACA, the binding signal with SALL4 ZFC4 WT (HT-SELEX) came to 0.769 ± 0.0198 fold-change vs cycle 0; in assay [1], 0.906 ± 0.0391 fold-change vs cycle 0; in assay [2], 0.947 ± 0.0205 fold-change vs cycle 0.

CCTCGA: the binding signal with SALL4 ZFC4 WT (HT-SELEX) was 0.415 ± 0.0275 fold-change vs cycle 0; in assay [1], 0.51 ± 0.0259 fold-change vs cycle 0; in assay [2], 0.594 ± 0.0635 fold-change vs cycle 0.

CCAGGA: the binding signal was found to be 0.465 ± 0.017 fold-change vs cycle 0 with SALL4 ZFC4 WT (HT-SELEX), 0.546 ± 0.0174 fold-change vs cycle 0 in assay [1] and 0.63 ± 0.0152 fold-change vs cycle 0 in assay [2].

For the sequence GTTTGA, the binding signal with SALL4 ZFC4 WT (HT-SELEX) stood at 1.14 ± 0.0365 fold-change vs cycle 0; in assay [1], 1.26 ± 0.0348 fold-change vs cycle 0; in assay [2], 1.23 ± 0.0615 fold-change vs cycle 0.

In the case of ATGAAG, the binding signal worked out at 1.56 ± 0.0293 fold-change vs cycle 0 in the assay with SALL4 ZFC4 WT (HT-SELEX), 1.68 ± 0.108 fold-change vs cycle 0 in assay [1] and 1.51 ± 0.124 fold-change vs cycle 0 in assay [2].

Turning to GGTCTA, the results for the binding signal (with SALL4 ZFC4 WT (HT-SELEX); in assay [1]; in assay [2]) were 0.681 ± 0.0386 fold-change vs cycle 0, 0.794 ± 0.0243 fold-change vs cycle 0 and 0.8869 ± 0.005 fold-change vs cycle 0, respectively.

For CTGACA, the binding signal with SALL4 ZFC4 WT (HT-SELEX) turned out to be 0.738 ± 0.0153 fold-change vs cycle 0; in assay [1], 0.843 ± 0.0362 fold-change vs cycle 0; in assay [2], 0.914 ± 0.0368 fold-change vs cycle 0.

AACCTC: the binding signal in the assay with SALL4 ZFC4 WT (HT-SELEX) was 0.87 ± 0.0372 fold-change vs cycle 0; in assay [1], 0.961 ± 0.043 fold-change vs cycle 0; in assay [2] it was 1.02 ± 0.0516 fold-change vs cycle 0.

On to CCGTTA, for which the values for the binding signal (with SALL4 ZFC4 WT (HT-SELEX); in assay [1]; in assay [2]) were 0.746 ± 0.0254 fold-change vs cycle 0, 0.832 ± 0.0409 fold-change vs cycle 0 and 0.854 ± 0.0323 fold-change vs cycle 0, respectively.

As for GTTTTA, the binding signal in the assay with SALL4 ZFC4 WT (HT-SELEX) came out at 1.65 ± 0.0877 fold-change vs cycle 0; in assay [1] it was 1.66 ± 0.0685 fold-change vs cycle 0; in assay [2], 1.54 ± 0.113 fold-change vs cycle 0.
